From PubChem BioAssay (NCI) come the findings set out here.

The nature of assay [1]: NCI Yeast Anticancer Drug Screen. Data for the rad50 strain (AID 155).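 Note: 0% = growth of vehicle-only cultures of the same strain.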 To be noted: S. cerevisiae rad50 strain growth inhibition, hits give high values. In a few lines: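 A DNA repair-deficient yeast mutant serves as the test organism; compound-induced growth inhibition is calculated against vehicle-treated cells.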
Assay [2] is described as follows: NCI Yeast Anticancer Drug Screen. Data for the mec2-1 strain (AID 157). As to conditions: S. cerevisiae mec2-1 strain, hits give high values. In a few lines: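 Yeast mec2-1 mutant treated with compound. Readout: growth inhibition vs vehicle controls.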
Assay [3] in a line: NCI Yeast Anticancer Drug Screen. Data for the sgs1 mgt1 strain (AID 161).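 Note: 0% = growth of cultures given vehicle only.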 To be noted: S. cerevisiae sgs1 mgt1 strain, hits give high values. In a few lines:
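Genetically altered yeast, compound exposure, growth inhibition relative to vehicle.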

The nature of assay [4]: NCI Yeast Anticancer Drug Screen. Data for the cln2 rad14 strain (AID 165).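 Note: 0% = growth equal to vehicle treated cultures.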 To be noted: S. cerevisiae cln2 rad14 strain, hits give high values. In a few lines:
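cln2 rad14 yeast strain; compound exposure; growth inhibition read vs vehicle controls.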

The nature of assay [5]: NCI Yeast Anticancer Drug Screen. Data for the bub3 strain (AID 167). As to conditions: S. cerevisiae bub3 mutant strain, hits give high values. The procedure, abridged: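 Inhibition values come from growth of compound-treated mutant yeast normalised to vehicle-treated controls.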
Assay [6] is described as follows: NCI Yeast Anticancer Drug Screen. Data for the mlh1 rad18 strain (AID 175). To be noted: S. cerevisiae mlh1 rad18 strain growth inhibition, hits give high values. In a few lines:
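Yeast w/ defined DNA-repair lesions; compound exposure; growth vs vehicle controls → % inhibition.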

Setting [7] is: at 5.0 µM (retest, dose inferred, filed as 0.5).
The mark [8] stands for this setting: at 50.0 µM (retest, dose inferred, filed as 5.0).

Compounds without any hit were thinned out: in the full panel of roughly 79,000, 15% have a hit. Values without a mark were called inactive. Activity calls are given as the source filed them. Cut-off read from the data, not from the text of the source: active = growth inhibition above about 70%; inactive = the rest.

Turning to `Cc1ccc(S(=O)(=O)OCC2OC(c3ccccc3)OC3C(CO)OC(c4ccccc4)OC23)cc1` (stereo not given), the growth inhibition was -1% in assay [1] (setting [7]); -6% in assay [1] (setting [8]); 16.7% in assay [1] (at 50.0 µM); 0% in assay [2] (setting [7]); -5% in assay [2] (setting [8]); 50.5% in assay [2] (at 50.0 µM). For the same molecule, the growth inhibition is -3% in assay [3] (setting [7]); -6% in assay [3] (setting [8]); 11.3% in assay [3] (at 50.0 µM); 4% in assay [4] (setting [7]); -10% in assay [4] (setting [8]); 16.2% in assay [4] (at 50.0 µM). Besides, the growth inhibition in assay [5] (setting [7]) is 0%; in assay [5] (setting [8]), -5%; in assay [5] (at 50.0 µM), -0.65%; in assay [6] (setting [7]), 0%; in assay [6] (setting [8]), -6%; in assay [6] (at 50.0 µM) it was 60.5%.
Take `CCOC(=O)CC(O)(CCc1ccccc1)c1ccccc1` (stereo not given): the growth inhibition in assay [1] (setting [7]) is -5%; in assay [1] (setting [8]) it was 6%; in assay [1] (at 50.0 µM), 25.4%; in assay [2] (setting [7]), 1%; in assay [2] (setting [8]) it was 2%; in assay [2] (at 50.0 µM), 54.8%. Also, the growth inhibition in assay [3] (setting [7]) is -14%; in assay [3] (setting [8]), 22%; in assay [3] (at 50.0 µM), -2.1%; in assay [4] (setting [7]) it was -1%; in assay [4] (setting [8]) it was -14%; in assay [4] (at 50.0 µM) it was -18.2%. Further, the growth inhibition in assay [5] (setting [7]) is 14%; in assay [5] (setting [8]), 40%; in assay [5] (at 50.0 µM), 21.1%; in assay [6] (setting [7]), -1%; in assay [6] (setting [8]), 45%; in assay [6] (at 50.0 µM), 9.95%.
Take `Oc1ccc2c(c1)Cc1ccccc1-2`: the growth inhibition in assay [1] (setting [7]) is 1%; in assay [1] (setting [8]), 70% (active); in assay [1] (at 50.0 µM), 93.2% (active); in assay [2] (setting [7]), 0%; in assay [2] (setting [8]) it was 28%; in assay [2] (at 50.0 µM) it was 87.1% (active). Moreover, the growth inhibition in assay [3] (setting [7]) was 1%; in assay [3] (setting [8]), 28%; in assay [3] (at 50.0 µM) it was 53%; in assay [4] (setting [7]), -8%; in assay [4] (setting [8]), 70% (active); in assay [4] (at 50.0 µM), 88.3% (active). For the same molecule, the growth inhibition in assay [5] (setting [7]) was -2%; in assay [5] (setting [8]) it was 82% (active); in assay [5] (at 50.0 µM) it was 98.2% (active); in assay [6] (setting [7]), -1%; in assay [6] (setting [8]), 72% (active); in assay [6] (at 50.0 µM), 93.1% (active).
With `CCCCCCCCCCCCN(CCO)CCO`, the growth inhibition is 68% in assay [1] (setting [7]); 95% (active) in assay [1] (setting [8]); 74.9% (active) in assay [1] (at 50.0 µM); 36% in assay [2] (setting [7]); 96% (active) in assay [2] (setting [8]); 79.3% (active) in assay [2] (at 50.0 µM). Besides, the growth inhibition was 63% in assay [3] (setting [7]); 96% (active) in assay [3] (setting [8]); 89.5% (active) in assay [3] (at 50.0 µM); 67% in assay [4] (setting [7]); 92% (active) in assay [4] (setting [8]); 73.8% (active) in assay [4] (at 50.0 µM). The growth inhibition in assay [5] (setting [7]) was 57%; in assay [5] (setting [8]), 98% (active); in assay [5] (at 50.0 µM), 60.6%; in assay [6] (setting [7]), 41%; in assay [6] (setting [8]), 91% (active); in assay [6] (at 50.0 µM) it was 85.2% (active).
For the molecule `CCOc1ccc2nc([NH-])sc2c1.CCOc1ccc2nc([NH-])sc2c1.[Cl][Pt+2][Cl]`, the growth inhibition in assay [1] (setting [7]) was -1%; in assay [1] (setting [8]) it was -1%; in assay [1] (at 50.0 µM) it was 26.4%; in assay [2] (setting [7]) it was -1%; in assay [2] (setting [8]) it was 4%; in assay [2] (at 50.0 µM), 35.5%. For the same molecule, the growth inhibition in assay [3] (setting [7]) was -1%; in assay [3] (setting [8]), 15%; in assay [3] (at 50.0 µM), 47.8%; in assay [4] (setting [7]), -2%; in assay [4] (setting [8]), -7%; in assay [4] (at 50.0 µM), 17.9%. The growth inhibition in assay [5] (setting [7]) was -2%; in assay [5] (setting [8]), -6%; in assay [5] (at 50.0 µM), -4.85%; in assay [6] (setting [7]) it was -2%; in assay [6] (setting [8]), 3%; in assay [6] (at 50.0 µM), 62.1%.
